# From paper PMC7862700, “An all-to-all approach to the identification of sequence-specific readers for epigenetic DNA modifications on cytosine”
# What was measured:
# Experiment in all cases: DAPPL (digital affinity profiling via proximity ligation, sequencing); 10 mM Tris-HCl pH 7.5, 50 mM NaCl, 1 mM DTT, 4% glycerol, room temperature, 30 min; GST-TFs on glutathione beads, 16-mer random dsDNA library, 0.1% formaldehyde crosslink after washing; high values mean tight binding
# FLI1 = molecular target: T1, FLI1 (Homo sapiens, UniProt Q01543 1-452); settings: protein: recombinant; tags: N-terminal GST; dsDNA, one strand shown
# T1 sequence: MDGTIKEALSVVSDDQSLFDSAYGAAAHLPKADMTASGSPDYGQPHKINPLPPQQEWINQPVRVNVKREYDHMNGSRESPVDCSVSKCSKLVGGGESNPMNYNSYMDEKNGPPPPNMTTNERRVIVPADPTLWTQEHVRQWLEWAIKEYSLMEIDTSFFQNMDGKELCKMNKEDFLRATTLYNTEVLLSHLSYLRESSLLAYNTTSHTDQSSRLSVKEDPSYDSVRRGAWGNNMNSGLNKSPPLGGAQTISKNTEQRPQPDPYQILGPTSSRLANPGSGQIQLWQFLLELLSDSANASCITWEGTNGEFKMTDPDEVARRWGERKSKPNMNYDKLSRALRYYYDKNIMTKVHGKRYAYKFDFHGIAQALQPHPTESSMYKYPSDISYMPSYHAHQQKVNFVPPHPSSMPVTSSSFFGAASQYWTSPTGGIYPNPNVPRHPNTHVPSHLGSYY
# In short: (§1)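 Human transcription factors fused to GST were expressed in yeast, captured on glutathione beads, given DNA barcodes and pooled with a GST-only negative control. Pools were incubated with 200 nmole of a 16-mer random double-stranded DNA library in Tris/NaCl/DTT/glycerol buffer at room temperature for 30 min. They were then washed, crosslinked with 0.1% formaldehyde, proximity-ligated (BsaI/T4 ligase, 1 h, 37 °C), PCR-amplified and sequenced on an Illumina NextSeq500. Binding signal is each 6-mer's read frequency for a factor divided by its frequency for the GST control.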
# ELK1 = molecular target: T2, ELK1 (Homo sapiens, UniProt P19419 1-428); settings: protein: recombinant; tags: N-terminal GST; dsDNA, one strand shown
# T2 sequence: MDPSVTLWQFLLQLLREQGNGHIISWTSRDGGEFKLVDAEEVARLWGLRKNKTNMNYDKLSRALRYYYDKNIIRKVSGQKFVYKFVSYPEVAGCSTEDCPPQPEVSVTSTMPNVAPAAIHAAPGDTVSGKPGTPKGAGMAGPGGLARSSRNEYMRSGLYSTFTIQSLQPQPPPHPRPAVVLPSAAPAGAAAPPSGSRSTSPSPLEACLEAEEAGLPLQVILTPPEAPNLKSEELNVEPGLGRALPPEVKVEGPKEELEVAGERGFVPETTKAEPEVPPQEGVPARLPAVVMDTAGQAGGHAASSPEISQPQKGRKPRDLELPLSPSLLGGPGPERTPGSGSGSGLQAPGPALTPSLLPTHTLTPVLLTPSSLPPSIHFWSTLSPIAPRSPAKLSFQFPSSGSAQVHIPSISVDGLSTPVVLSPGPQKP
# In short: as §1
# GABPA = molecular target: T3, GABPA (Homo sapiens, UniProt Q06546 1-454); settings: protein: recombinant; tags: N-terminal GST; dsDNA, one strand shown
# T3 sequence: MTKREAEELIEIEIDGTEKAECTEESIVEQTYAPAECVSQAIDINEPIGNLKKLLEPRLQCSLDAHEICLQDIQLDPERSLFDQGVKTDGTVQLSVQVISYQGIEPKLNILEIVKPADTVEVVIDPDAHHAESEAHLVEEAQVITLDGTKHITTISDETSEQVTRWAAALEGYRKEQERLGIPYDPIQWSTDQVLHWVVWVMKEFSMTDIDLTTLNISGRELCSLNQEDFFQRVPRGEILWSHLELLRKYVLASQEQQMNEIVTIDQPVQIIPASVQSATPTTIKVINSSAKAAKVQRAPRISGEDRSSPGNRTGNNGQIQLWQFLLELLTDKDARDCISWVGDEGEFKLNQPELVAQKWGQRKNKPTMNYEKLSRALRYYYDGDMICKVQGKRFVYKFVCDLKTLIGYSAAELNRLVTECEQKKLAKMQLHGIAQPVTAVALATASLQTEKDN
# In short: as §1
# ERG = molecular target: T4, ERG (Homo sapiens, UniProt P11308 1-479); settings: protein: recombinant; tags: N-terminal GST; dsDNA, one strand shown
# T4 sequence: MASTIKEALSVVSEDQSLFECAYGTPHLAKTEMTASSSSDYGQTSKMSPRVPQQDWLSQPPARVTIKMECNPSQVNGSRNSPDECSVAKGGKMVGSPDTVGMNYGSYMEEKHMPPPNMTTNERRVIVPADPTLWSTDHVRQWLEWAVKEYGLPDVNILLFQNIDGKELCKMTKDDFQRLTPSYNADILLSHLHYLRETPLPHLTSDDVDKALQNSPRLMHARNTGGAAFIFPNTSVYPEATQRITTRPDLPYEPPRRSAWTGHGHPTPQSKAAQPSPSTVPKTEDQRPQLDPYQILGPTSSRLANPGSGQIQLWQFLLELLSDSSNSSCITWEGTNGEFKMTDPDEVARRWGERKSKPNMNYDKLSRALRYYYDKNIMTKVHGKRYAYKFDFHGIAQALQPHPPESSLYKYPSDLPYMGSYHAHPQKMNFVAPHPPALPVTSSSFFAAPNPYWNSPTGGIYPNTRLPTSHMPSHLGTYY
# In short: as §1
# ELF1 = ELF1 (Homo sapiens, UniProt P32519 1-619); settings: protein: recombinant; tags: N-terminal GST; dsDNA, one strand shown
# ELF1, sequence (P32519 whole entry): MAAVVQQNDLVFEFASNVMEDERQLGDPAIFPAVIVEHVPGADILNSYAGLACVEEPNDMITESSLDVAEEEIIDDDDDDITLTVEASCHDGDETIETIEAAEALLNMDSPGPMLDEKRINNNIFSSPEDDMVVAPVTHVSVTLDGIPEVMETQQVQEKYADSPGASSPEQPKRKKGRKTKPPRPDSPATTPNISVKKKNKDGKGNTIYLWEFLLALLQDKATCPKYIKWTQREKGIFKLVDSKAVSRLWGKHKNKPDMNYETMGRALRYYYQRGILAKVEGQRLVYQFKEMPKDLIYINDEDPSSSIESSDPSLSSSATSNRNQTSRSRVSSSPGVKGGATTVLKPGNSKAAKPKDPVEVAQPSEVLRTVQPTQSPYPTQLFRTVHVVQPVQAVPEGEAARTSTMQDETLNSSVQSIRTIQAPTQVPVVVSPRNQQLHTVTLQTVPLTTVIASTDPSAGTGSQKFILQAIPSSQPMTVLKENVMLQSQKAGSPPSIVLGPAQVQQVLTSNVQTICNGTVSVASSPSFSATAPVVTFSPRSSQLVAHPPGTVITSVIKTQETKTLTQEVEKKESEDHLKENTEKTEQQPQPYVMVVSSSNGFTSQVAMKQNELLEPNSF
# In short: as §1
# EHF = molecular target: T5, EHF (Homo sapiens, UniProt Q9NZC4 1-300); settings: protein: recombinant; tags: N-terminal GST; dsDNA, one strand shown
# T5 sequence: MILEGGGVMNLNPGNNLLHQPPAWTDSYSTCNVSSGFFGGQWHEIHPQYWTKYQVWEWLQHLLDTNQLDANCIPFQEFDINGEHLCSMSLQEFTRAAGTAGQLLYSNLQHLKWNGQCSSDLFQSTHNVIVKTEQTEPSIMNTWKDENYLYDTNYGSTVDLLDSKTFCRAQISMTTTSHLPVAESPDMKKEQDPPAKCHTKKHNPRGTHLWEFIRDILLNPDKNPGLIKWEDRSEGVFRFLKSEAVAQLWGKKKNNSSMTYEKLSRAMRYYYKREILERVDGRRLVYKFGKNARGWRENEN
# In short: as §1
# SPI1 = SPI1 (Homo sapiens, UniProt P17947 1-270); settings: protein: recombinant; tags: N-terminal GST; dsDNA, one strand shown
# In short: as §1
# SPIB = SPIB (Homo sapiens, UniProt Q01892 1-262); settings: protein: recombinant; tags: N-terminal GST; dsDNA, one strand shown
# SPIB, sequence (Q01892 whole entry): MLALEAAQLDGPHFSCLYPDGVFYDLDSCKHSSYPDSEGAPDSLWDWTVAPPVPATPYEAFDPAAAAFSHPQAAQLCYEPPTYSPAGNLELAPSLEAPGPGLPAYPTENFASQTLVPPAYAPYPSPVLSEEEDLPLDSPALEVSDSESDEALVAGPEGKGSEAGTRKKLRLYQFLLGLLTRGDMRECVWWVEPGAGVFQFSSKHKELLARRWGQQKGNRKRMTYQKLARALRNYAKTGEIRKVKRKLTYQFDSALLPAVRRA
# In short: as §1
# ELK3 = molecular target: T6, ELK3 (Homo sapiens, UniProt P41970 1-407); settings: protein: recombinant; tags: N-terminal GST; dsDNA, one strand shown
# T6 sequence: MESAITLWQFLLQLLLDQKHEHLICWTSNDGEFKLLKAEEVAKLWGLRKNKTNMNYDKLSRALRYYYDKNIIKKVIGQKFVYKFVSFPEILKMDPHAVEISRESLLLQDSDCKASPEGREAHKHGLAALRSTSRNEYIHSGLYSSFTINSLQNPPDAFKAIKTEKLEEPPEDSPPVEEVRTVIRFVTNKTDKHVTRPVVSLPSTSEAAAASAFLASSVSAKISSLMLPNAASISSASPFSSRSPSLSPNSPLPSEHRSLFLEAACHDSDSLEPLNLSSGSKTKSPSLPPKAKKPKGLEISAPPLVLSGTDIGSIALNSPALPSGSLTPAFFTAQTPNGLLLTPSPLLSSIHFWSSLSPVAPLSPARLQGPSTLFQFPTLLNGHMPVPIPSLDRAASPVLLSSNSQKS
# In short: as §1
# FEV = molecular target: T7, FEV (Homo sapiens, UniProt Q99581 1-238); settings: protein: recombinant; tags: N-terminal GST; dsDNA, one strand shown
# T7 sequence: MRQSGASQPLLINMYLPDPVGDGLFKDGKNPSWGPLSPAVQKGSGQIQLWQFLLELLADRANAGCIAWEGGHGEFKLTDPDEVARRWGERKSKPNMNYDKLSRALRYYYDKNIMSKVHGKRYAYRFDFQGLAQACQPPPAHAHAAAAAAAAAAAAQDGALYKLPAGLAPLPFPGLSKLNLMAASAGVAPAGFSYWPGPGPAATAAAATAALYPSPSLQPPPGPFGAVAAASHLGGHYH
# In short: as §1
# ETV5 = ETV5 (Homo sapiens, UniProt P41161 1-510); settings: protein: recombinant; tags: N-terminal GST; dsDNA, one strand shown
# ETV5, sequence (P41161 whole entry): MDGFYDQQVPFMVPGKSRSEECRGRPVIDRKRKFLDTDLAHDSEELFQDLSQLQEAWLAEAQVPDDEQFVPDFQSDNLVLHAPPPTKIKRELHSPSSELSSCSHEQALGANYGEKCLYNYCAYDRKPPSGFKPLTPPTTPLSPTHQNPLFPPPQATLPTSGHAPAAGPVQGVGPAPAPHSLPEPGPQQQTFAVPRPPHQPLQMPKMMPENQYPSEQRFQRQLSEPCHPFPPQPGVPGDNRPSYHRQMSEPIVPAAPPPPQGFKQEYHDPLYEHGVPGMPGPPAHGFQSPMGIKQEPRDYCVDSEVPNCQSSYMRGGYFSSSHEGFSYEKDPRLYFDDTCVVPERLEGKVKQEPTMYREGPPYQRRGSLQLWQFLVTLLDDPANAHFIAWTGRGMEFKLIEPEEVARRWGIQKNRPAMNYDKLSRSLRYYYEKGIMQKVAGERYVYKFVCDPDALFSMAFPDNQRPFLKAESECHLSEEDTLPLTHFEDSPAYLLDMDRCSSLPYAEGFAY
# In short: as §1
# HSF1 = HSF1 (Homo sapiens, UniProt Q00613 1-529); settings: protein: recombinant; tags: N-terminal GST; chain copies: 3; dsDNA, one strand shown
# HSF1, sequence (Q00613 whole entry): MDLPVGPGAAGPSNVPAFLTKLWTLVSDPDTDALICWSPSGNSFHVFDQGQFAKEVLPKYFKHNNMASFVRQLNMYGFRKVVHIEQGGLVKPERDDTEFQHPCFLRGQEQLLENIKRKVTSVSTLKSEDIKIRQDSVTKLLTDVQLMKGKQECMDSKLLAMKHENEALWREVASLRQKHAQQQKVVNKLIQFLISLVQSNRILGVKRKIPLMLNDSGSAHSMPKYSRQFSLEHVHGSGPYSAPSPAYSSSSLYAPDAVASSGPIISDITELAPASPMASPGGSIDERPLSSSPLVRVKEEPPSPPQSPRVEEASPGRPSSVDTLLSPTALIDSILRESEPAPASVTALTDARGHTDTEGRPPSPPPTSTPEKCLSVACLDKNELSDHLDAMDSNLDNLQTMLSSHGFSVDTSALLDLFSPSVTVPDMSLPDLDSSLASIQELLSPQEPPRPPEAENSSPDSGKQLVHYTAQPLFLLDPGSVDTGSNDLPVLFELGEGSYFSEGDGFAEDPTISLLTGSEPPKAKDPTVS
# In short: as §1
# SPIC = molecular target: T8, SPIC (Homo sapiens, UniProt Q8N5J4 1-248); settings: protein: recombinant; tags: N-terminal GST; dsDNA, one strand shown
# T8 sequence: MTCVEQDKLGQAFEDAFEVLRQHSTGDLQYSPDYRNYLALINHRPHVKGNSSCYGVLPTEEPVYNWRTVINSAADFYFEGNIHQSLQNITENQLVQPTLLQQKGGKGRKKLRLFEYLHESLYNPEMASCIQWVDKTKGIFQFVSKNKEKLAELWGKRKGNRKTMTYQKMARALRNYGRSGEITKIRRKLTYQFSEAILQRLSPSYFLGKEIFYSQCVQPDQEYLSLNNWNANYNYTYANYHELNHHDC
# In short: as §1
# ELF4 = ELF4 (Homo sapiens, UniProt Q99607 1-663); settings: protein: recombinant; tags: N-terminal GST; dsDNA, one strand shown
# ELF4, sequence (Q99607 whole entry): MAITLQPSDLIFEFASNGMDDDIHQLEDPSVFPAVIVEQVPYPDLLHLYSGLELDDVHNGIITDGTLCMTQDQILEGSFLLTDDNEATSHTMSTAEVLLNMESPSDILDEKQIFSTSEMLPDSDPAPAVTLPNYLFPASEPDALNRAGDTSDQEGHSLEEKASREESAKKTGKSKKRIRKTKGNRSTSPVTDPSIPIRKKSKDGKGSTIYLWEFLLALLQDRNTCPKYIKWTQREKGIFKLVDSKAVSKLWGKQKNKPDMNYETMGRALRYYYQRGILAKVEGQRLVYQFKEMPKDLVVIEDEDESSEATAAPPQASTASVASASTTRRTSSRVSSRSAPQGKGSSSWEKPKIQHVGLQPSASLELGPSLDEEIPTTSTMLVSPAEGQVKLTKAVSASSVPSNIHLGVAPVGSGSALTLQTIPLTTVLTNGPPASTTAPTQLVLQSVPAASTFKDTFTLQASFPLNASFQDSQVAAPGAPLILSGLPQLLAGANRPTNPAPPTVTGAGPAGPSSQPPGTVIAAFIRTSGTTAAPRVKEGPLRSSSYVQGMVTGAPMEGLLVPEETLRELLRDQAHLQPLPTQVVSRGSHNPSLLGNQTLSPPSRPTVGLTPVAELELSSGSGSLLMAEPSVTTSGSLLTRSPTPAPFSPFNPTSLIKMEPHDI
# In short: as §1
# ELK4 = molecular target: T9, ELK4 (Homo sapiens, UniProt P28324-2 1-405); settings: protein: recombinant; tags: N-terminal GST; dsDNA, one strand shown
# T9 sequence: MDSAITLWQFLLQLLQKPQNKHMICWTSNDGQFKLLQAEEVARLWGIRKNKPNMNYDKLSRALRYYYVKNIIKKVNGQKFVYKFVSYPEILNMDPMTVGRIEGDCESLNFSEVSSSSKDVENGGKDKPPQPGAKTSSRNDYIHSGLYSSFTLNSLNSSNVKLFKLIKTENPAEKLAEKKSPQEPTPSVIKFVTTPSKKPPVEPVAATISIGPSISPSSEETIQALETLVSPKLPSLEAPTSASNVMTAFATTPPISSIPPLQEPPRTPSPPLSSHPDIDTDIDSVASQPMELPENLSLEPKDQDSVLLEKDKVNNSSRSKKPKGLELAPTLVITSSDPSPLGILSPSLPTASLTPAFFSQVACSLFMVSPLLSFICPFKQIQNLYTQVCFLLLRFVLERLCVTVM
# In short: as §1
# ETV2 = molecular target: T10, ETV2 (Homo sapiens, UniProt O00321 1-342); settings: protein: recombinant; tags: N-terminal GST; dsDNA, one strand shown
# T10 sequence: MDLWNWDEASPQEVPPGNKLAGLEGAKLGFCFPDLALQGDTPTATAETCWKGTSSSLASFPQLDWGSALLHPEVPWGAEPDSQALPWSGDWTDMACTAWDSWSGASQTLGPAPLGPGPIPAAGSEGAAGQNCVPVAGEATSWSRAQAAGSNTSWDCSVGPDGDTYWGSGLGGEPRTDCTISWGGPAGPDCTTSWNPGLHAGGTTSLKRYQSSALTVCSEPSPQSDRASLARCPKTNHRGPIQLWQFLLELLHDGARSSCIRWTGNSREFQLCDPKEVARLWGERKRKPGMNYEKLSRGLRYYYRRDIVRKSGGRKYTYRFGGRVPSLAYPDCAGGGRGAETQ
# In short: as §1
# ELF3 = molecular target: T11, ELF3 (Homo sapiens, UniProt P78545 1-371); settings: protein: recombinant; tags: N-terminal GST; dsDNA, one strand shown
# T11 sequence: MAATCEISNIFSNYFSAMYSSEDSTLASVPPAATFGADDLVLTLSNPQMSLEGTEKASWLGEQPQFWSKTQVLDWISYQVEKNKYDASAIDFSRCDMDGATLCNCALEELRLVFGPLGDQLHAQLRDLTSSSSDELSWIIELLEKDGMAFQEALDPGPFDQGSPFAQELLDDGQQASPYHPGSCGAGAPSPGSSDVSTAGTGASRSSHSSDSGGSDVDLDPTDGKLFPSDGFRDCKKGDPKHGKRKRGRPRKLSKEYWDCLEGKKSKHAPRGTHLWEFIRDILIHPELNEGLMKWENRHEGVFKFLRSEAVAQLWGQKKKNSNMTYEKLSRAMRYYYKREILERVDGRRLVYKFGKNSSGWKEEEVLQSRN
# In short: as §1
# CRX = CRX (Homo sapiens, UniProt O43186 1-299); settings: protein: recombinant; tags: N-terminal GST; dsDNA, one strand shown
# CRX, sequence (O43186 whole entry): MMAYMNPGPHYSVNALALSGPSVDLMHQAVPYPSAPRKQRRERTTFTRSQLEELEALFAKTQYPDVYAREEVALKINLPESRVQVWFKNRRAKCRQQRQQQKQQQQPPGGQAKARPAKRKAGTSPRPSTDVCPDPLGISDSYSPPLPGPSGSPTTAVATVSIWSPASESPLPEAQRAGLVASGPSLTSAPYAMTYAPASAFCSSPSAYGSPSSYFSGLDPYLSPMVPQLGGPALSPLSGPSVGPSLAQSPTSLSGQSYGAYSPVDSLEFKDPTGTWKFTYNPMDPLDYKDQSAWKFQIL
# In short: as §1
# ETV1 = ETV1 (Homo sapiens, UniProt P50549 1-477); settings: protein: recombinant; tags: N-terminal GST; dsDNA, one strand shown
# ETV1, sequence (P50549 whole entry): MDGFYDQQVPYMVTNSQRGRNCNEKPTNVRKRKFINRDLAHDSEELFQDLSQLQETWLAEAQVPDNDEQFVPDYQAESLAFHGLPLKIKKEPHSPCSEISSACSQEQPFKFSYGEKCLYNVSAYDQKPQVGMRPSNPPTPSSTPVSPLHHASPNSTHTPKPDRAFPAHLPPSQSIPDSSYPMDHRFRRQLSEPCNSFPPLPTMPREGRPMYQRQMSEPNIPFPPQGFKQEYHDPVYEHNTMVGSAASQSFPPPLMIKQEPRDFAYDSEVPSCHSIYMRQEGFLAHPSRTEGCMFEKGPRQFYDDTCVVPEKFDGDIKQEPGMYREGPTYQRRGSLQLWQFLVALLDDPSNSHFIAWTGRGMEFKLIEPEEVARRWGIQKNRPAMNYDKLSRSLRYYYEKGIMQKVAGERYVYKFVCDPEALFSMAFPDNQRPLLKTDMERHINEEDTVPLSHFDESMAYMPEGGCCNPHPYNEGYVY
# In short: as §1
sequence,measurement,setting,value
ACGCCT,binding signal,FLI1,"1.16 fold enrichment (6-mer frequency, TF over GST control)"
same,binding signal,ELK1,"1.24 fold enrichment (6-mer frequency, TF over GST control)"
same,binding signal,GABPA,"1.21 fold enrichment (6-mer frequency, TF over GST control)"
same,binding signal,ERG,"1.2 fold enrichment (6-mer frequency, TF over GST control)"
same,binding signal,ELF1,"1.29 fold enrichment (6-mer frequency, TF over GST control)"
same,binding signal,EHF,"1.12 fold enrichment (6-mer frequency, TF over GST control)"
same,binding signal,SPI1,"1.14 fold enrichment (6-mer frequency, TF over GST control)"
same,binding signal,SPIB,"1.2 fold enrichment (6-mer frequency, TF over GST control)"
same,binding signal,ELK3,"1.21 fold enrichment (6-mer frequency, TF over GST control)"
same,binding signal,FEV,"1.17 fold enrichment (6-mer frequency, TF over GST control)"
same,binding signal,ETV5,"1.2 fold enrichment (6-mer frequency, TF over GST control)"
same,binding signal,HSF1,"1.15 fold enrichment (6-mer frequency, TF over GST control)"
same,binding signal,SPIC,"1.25 fold enrichment (6-mer frequency, TF over GST control)"
same,binding signal,ELF4,"1.21 fold enrichment (6-mer frequency, TF over GST control)"
same,binding signal,ELK4,"1.09 fold enrichment (6-mer frequency, TF over GST control)"
same,binding signal,ETV2,"1.29 fold enrichment (6-mer frequency, TF over GST control)"
same,binding signal,ELF3,"1.12 fold enrichment (6-mer frequency, TF over GST control)"
same,binding signal,CRX,"1.08 fold enrichment (6-mer frequency, TF over GST control)"
same,binding signal,ETV1,"1.05 fold enrichment (6-mer frequency, TF over GST control)"
